MARV entry inh = qHTS for inhibitors of binding or entry into cells for Marburg Virus; actives 1.8% (n = 300,000); Marburg virus pseudotyped entry inhibition, cell reporter; AID 540276, 2011; Potency, µM (titrated, usually from 37.8 µM), most hits filed as inhibitors; calls by dose curve; tested in HEK293 cells
Pf growth 96h = Primary qHTS for delayed death inhibitors of the malarial parasite plastid, 96 hour incubation | P. falciparum luciferase reporter growth, 96 h | Potency, µM (highest dose often 28.7 µM), actives largely listed as inhibitors | actives 6.9% (n = 320,000) | AID 504834, 2011
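P. falciparum expressing integrated firefly luciferase grown in erythrocytes (2% hematocrit, 0.05% parasitemia final) with compounds for 96 hours at 37 C, 5% CO2. Growth inhibition read as loss of luminescence after adding luciferase detection reagent.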
Pf growth 48h = Primary qHTS for delayed death inhibitors of the malarial parasite plastid, 48 hour incubation; actives 5.9% (n = 310,000); P. falciparum luciferase growth in erythrocytes, 48 h; Potency, µM (top dose mostly 28.7 µM), usual class: inhibitors
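Here the parasites carry a stable luciferase gene and grow inside erythrocytes in Albumax-based RPMI medium with compound for one erythrocytic cycle. Activity is scored as loss of luminescent signal.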
Shiga toxin inh = A qHTS for Small Molecule Inhibitors of Shiga Toxin. Vero cells, Shiga toxin protein synthesis inhibition reporter. inhibition, % at 38.7 µM. actives 9.2% (n = 290,000). AID 2315, 2010; in the data active = inhibition mostly above about 28%, no sharp cut-off; inactive = mostly below about 43%
Lassa entry inh = qHTS for Inhibitors of binding or entry into cells for Lassa Virus. Lassa virus pseudotype entry inhibition, cell reporter. actives 1.2% (n = 300,000). Potency, µM (titrated, usually from 37.9 µM), actives largely listed as inhibitors. AID 540256, 2011; calls by dose curve; tested in HEK293 cells; note: nearly all actives have a fitted effect of over 50% in size
Cycloheximide cs = Cycloheximide Counterscreen for Small Molecule Inhibitors of Shiga Toxin. cell reporter, cycloheximide protein synthesis inhibition counterscreen. actives 12% (n = 300,000). max response, %. AID 2314, 2010; in the data active = max response mostly above about 13%, no sharp cut-off; inactive = mostly below about 14%; note: read at 38.3 µM for the half of the compounds with a filed dose
A number is an active result. In the library only some 19% were active in any assay of this set; here they are far more common. Unless noted, calls come from the whole dose curve; as a rule, active = well fitted inhibition curve with a large enough effect; inconclusive = small, poorly fitted or top-dose-only effect, or another doubt; inactive = no such curve, though single readings can be large or run the other way.

Results for COc1ccc(C2=NN(C(=O)CSc3nc4ccccc4s3)C(c3ccc(F)cc3)C2)cc1 (stereo not given) ?
MARV entry inh: inconclusive; Pf growth 96h: inconclusive; Pf growth 48h: inconclusive; Shiga toxin inh: inactive; Lassa entry inh: inconclusive; Cycloheximide cs: inactive

Results for CC1CCCCN1C(=O)C(Cc1ccccc1)N1C(=O)C2CCCCC2C1=O (stereo not given) ?
MARV entry inh: inactive; Pf growth 96h: 13µM; Pf growth 48h: inactive; Shiga toxin inh: inactive; Lassa entry inh: inactive; Cycloheximide cs: inactive

How did CCOC(=O)c1c(NC(=O)CCl)sc(CN(C)C)c1-c1ccccc1 do in these assays?
MARV entry inh: inconclusive; Pf growth 96h: inconclusive; Pf growth 48h: 13.1µM; Shiga toxin inh: inactive; Lassa entry inh: inactive; Cycloheximide cs: inactive

Results for Cc1cc(C(=O)CSc2cccc[n+]2[O-])c(C)n1-c1ccccc1 ?
MARV entry inh: inconclusive; Pf growth 96h: inactive; Pf growth 48h: inactive; Shiga toxin inh: 85.3; Cycloheximide cs: 46.7

How did COc1ccc(CC(=O)Nc2ccc(S(=O)(=O)N3CCCCC3)cc2)cc1OC do in these assays?
MARV entry inh: inconclusive; Pf growth 96h: inactive; Pf growth 48h: inactive; Shiga toxin inh: inactive; Lassa entry inh: inconclusive; Cycloheximide cs: inactive

How did CC1CCCCC1NC(=O)c1ccc(CSc2nc3ccncc3[nH]2)cc1 (stereo not given) do in these assays?
MARV entry inh: inactive; Pf growth 96h: 5.22µM; Pf growth 48h: inconclusive; Shiga toxin inh: inactive; Lassa entry inh: inactive; Cycloheximide cs: inactive

What do the screens show for `CS(=O)(=O)c1ccc2sc(NC(=O)c3cc4ccccc4o3)nc2c1`?
MARV entry inh: inactive; Pf growth 96h: inactive; Pf growth 48h: inactive; Shiga toxin inh: inactive; Lassa entry inh: inactive; Cycloheximide cs: inactive

Results for CCOc1ccc(CCNC(=O)Cn2nnc(-c3ccc(OC)c(OC)c3)n2)cc1OCC ?
MARV entry inh: inactive; Lassa entry inh: inactive

What do the screens show for `Cc1onc(-c2c(Cl)cccc2Cl)c1C(=O)N=C(N)N1CC(C)OC(C)C1` (stereo not given)?
MARV entry inh: inactive; Pf growth 96h: 12µM; Pf growth 48h: 3.3µM; Shiga toxin inh: inactive; Lassa entry inh: inconclusive; Cycloheximide cs: inactive

Results for CCNc1ccccc(C(=O)/C=C/c2ccc3c(c2)OCO3)c1=O ?
MARV entry inh: inactive; Pf growth 96h: inconclusive; Shiga toxin inh: inactive; Lassa entry inh: inactive; Cycloheximide cs: 24

How did COc1ccc(-c2oc3ncn4nc(-c5ccccc5Cl)nc4c3c2-c2ccc(OC)cc2)cc1 do in these assays?
Lassa entry inh: inactive

Results for O=C(O)c1cc(-c2cccc3ccccc23)nc2ccccc12 ?
MARV entry inh: inconclusive; Pf growth 96h: inactive; Pf growth 48h: inactive; Shiga toxin inh: inactive; Lassa entry inh: inactive; Cycloheximide cs: inactive

Results for C=CCNc1nc(N)c(C(=O)c2ccc3c(c2)OCO3)s1 ?
MARV entry inh: inconclusive; Pf growth 96h: inactive; Pf growth 48h: inactive; Shiga toxin inh: 87; Lassa entry inh: inactive; Cycloheximide cs: 26

What do the screens show for `Cc1noc(C)c1-c1ccc2ncnc(NCc3ccc(C(F)(F)F)cc3)c2c1`?
Shiga toxin inh: inactive; Cycloheximide cs: inactive

What do the screens show for `Cc1cccc(-n2cnc(C(=O)NC3CCCCCC3)c2)n1`?
MARV entry inh: inconclusive; Pf growth 96h: inactive; Pf growth 48h: inactive; Shiga toxin inh: 75.8; Lassa entry inh: inactive; Cycloheximide cs: 59.7

How did COc1cccc(OCc2cc(C(=O)N(C)Cc3nc4ccccc4[nH]3)no2)c1 do in these assays?
Pf growth 96h: inactive; Pf growth 48h: inactive; Shiga toxin inh: 125; Cycloheximide cs: 38

How did Cc1ccc(C(=O)Nc2sc3c(c2C(=O)O)CCCCC3)o1 do in these assays?
MARV entry inh: 6.3µM; Pf growth 96h: inconclusive; Pf growth 48h: inactive; Shiga toxin inh: 54; Lassa entry inh: 7.9µM; Cycloheximide cs: 37

Results for Cc1ccc(C(=O)NCC(c2cccs2)S(=O)(=O)c2cccs2)cc1C (stereo not given) ?
Lassa entry inh: inactive

Results for COc1ccc(C(=O)O/N=C(\N)c2ccccn2)c(OC)c1 ?
MARV entry inh: inconclusive; Pf growth 96h: inactive; Pf growth 48h: inactive; Shiga toxin inh: inactive; Lassa entry inh: inconclusive; Cycloheximide cs: 29
